Experimental data taken from PubChem BioAssay (NCI).
Several values for one entry are separate records, joined by “and”; a condition that tells them apart may be missing. Identical values can stand only once. About 83,000 compounds went through this panel and 20% of them were active in at least one assay; those are over-represented in the sample as a whole.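 A percent growth of 40 corresponds to 60% growth inhibition; 0 means no net growth; -100 means all cells died. Active threshold: below 10.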 A number with no mark means an inactive call. Activity calls are given as the source filed them.

test system: MDA-MB-468 breast; experiment: NCI-60 one-dose screen, 48 h (100 = growth as untreated, 0 = no growth, -100 = all killed); conditions: 10 µM unless noted

| SMILES | growth |
| --- | --- |
| CCSCC1CC(O)(c2ccccc2)CC(c2ccc(F)cc2)O1 (stereo not given) | 8.89% (active) |
| O=C(CN1CCN(c2cc3c(cc2F)c(=O)c(C(=O)O)cn3C2CC2)CC1)Nc1cc(=O)[nH]c(=O)[nH]1 | 89.7% |
| COc1ccc(-c2csc(NC(=O)CN3CCN(c4cc5c(cc4F)c(=O)c(C(=O)O)cn5C4CC4)CC3)n2)cc1 | -0.675% (active) |
| O=C(Nc1ccc(-n2ccc3c(NC(=O)c4ccccc4)ncnc32)cc1)Nc1ccc(Cl)c(Cl)c1 | -36.7% (active) |
| Cc1ccc(-c2csc(NC(=O)CCCCl)n2)cc1 | 93.3% |
| COc1ccc2c(NCCCCCCCCNc3c4ccccc4nc4cc(OC)ccc34)c3ccccc3nc2c1 | -100% (active) |
| COc1cc2c(cc1OC)-c1c(oc3c4c(ccc3c1=O)OC(C)(C)C=C4)CO2 | 19.2% |
| COc1ccc(-c2cc(-c3cccc4ccccc34)n3c(n2)nc2ccccc23)cc1 | 52.4% |
| Cn1c(NCCc2ccc(O)c(O)c2)nc2c1c(=O)n(Cc1ccc(Br)cc1)c(=O)n2C | 43.3% |
| COC(=O)c1c2c(c(C)[n+]([O-])c1C)C(=O)C(NCc1ccc(F)c(Cl)c1)=CC2=O | -18% (active) |
| CC(C)OC(=O)Nc1cc(F)ccc1F | 92.8% |
| O=C1c2c(c3c4cccnc4[nH]c3c3ccc4ccccc4c23)C(=O)N1CCN1CCCCC1 | 29.4% |
| CCOC(=O)c1cnc2c(-c3ccc(Cl)c(Cl)c3)cnn2c1 | 85.4% |
| CC(C)N(CCCC#N)C(C)C | 104% |
| Cc1cc2c(F)c(Oc3ncnc(Nc4ccc(N5C[C@@H](C)N[C@@H](C)C5)cc4)c3C#N)cc(F)c2[nH]1 | -5% (active) |
| CC(=O)c1nc2ccccc2n1CCn1cc(CC(N)C(=O)O)c2ccccc21 (stereo not given) | 118% |
| CCCCCCCCN=C(NCCCCCCCC)SCc1cccc2ccccc12 | -93.9% (active) |
| COC(=O)[C@@H](Cc1c[nH]c2ccccc12)NC(=O)[C@H](Cc1ccccc1)NCc1ccncc1 | 103% |
| O=C(Nc1ccc2c(c1)OCO2)C(=O)c1c[nH]c2cc(F)ccc12 | 74.5% |
| CC(C)C(C)(C)C(=O)C(C)(C)C(C)(C)C | 90.1% |

| SMILES | growth |
| --- | --- |
| CC(C)NCCCNC1=C(Cl)C(=O)c2ccccc2C1=O | 34.6% |
| CCCCn1c(=O)[nH]c(N)c(C(c2ccc(Cl)cc2)c2c(N)[nH]c(=O)n(CCCC)c2=O)c1=O | 10.1% |
| COc1cc2ncnc3c2cc1OCCCCCN(C)Cc1ccc(Br)cc1N3 | -26.6% (active) |
| COc1ccc(-c2cc(/C=C3\C(=O)Nc4ccc(Cl)cc43)[nH]n2)cc1 | 41.7% |
| COC(=O)c1ccc(NC(=O)Nc2ccc(C(=O)OC)cc2)cc1 | 97.9% |
| CCOC(=O)c1nn(C2CCCCO2)c2ccc(NS(=O)(=O)c3ccc(C)cc3)cc12 (stereo not given) | 105% |
| Clc1ccc2c(NCCCN3CCN(c4nc(-n5ccnc5)nc5ccccc45)CC3)ccnc2c1 | 106% |
| Cc1ccc(C(=O)CSc2nc(-c3ccc(Br)cc3)c(C#N)c(=O)[nH]2)cc1 | 92.2% |
| O=C(Nc1ccc(Cl)cc1)Nc1ccc(Nc2nncc3ccccc23)cc1 | 0.165% (active) |
| O/N=C(/c1ccccc1)c1ccc2c3c(cccc13)CC2 | 57.5% and 59.8% |
| C#CCO[C@H]1CC(CC#C)(CC#C)C(=O)[C@@H]2[C@H]1[C@H]1C[C@@H]3[C@@]4(C)CCC[C@@](C)(C(=O)OC)[C@@H]4CC[C@@]23C=C1C(C)C | 94.7% |
| O=C(N/N=C/c1ccc(O)c(O)c1)c1sc2ccccc2c1Cl | 88.8% |
| CS(=O)(=O)c1ccc(C(=O)N/N=C/c2ccc3c(c2)OCO3)cc1 | 109% |
| O=C(O)c1ccc(-n2cc(/C=N/Nc3ccc(F)cc3)c(-c3cccc(C(F)(F)F)c3)n2)cc1 | 90.8% |
| N/C(=N\OC(=O)CSc1nc2ccccc2s1)c1ccc(Cl)cc1 | 100% |
| C[n+]1c2ccccc2c(Nc2ccc(N3CCCCC3)cc2)c2[nH]c3ccccc3c21 | -73.8% (active) |
| Cc1nc2ccccc2c(/C=C/c2ccccc2)c1C(=O)/C=C/c1ccc(C(F)(F)F)cc1 | -67.8% (active) |
| Cc1ccc(CSc2nc(-c3ccc(Cl)cc3)c(C#N)c(N3CCNCC3)n2)cc1 | 81.5% |
| Cc1ccc(-c2nc(SCC(=O)c3ccccc3)nc(Nc3ccc(S(N)(=O)=O)cc3)c2C#N)cc1 | 113% |
| N=C(N)c1ccc(OCCCCCCCCCCOc2ccc(C(=N)N)cc2)cc1 | -75.6% (active) |
